The record followed here is PubChem BioAssay AID431 (Sanford-Burnham Center for Chemical Genomics, 2006).

Molecules are shown by their SMILES. Screen size: about 63,000 compounds; about 1,100 (1.7%) were called active. This excerpt belongs to a sample that is enriched for actives. Entries with a potency or affinity are not part of this list. Values without a mark were called inactive.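 Rule for the calls: active = compounds whose percent cytotoxicity in the single-dose primary screen, scaled between solvent and toxic-drug controls, exceeds 50; inactive = the rest.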

The nature of the test: cytotoxicity in KRAS-transformed pancreatic duct cells, primary screen, cell-based, fluorescence, HTS (AID 431).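 Note: 0% = DMSO solvent wells and 100% = doxorubicin-treated wells.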 As to conditions: HPDE-C7K KRASV12 cells, Alamar Blue viability, 48 h; at 10 µM; hits give high values.
Regarding `CCc1nnc(NC(=O)CSc2nnc(CSc3nc(C)cc(C)n3)n2C)s1`, the cytotoxicity was 10.6%.
Regarding `CCOC(=O)c1ccccc1NC(=O)COC`, the cytotoxicity is -2.8%.
With `CC1CCc2nn(CC(=O)N3CCCCCC3)cc2C1` (configuration not stated) the figure was 2.2%; with `NC1=NC(c2ccc(Cl)cc2)n2c(nc3ccccc32)N1` (configuration not stated), -23.5%.
The result for `Cn1c(CNC(=O)Cc2ccc3c(c2)OCO3)nnc1SCc1ccccc1` reads -39.1%.
With `CCOC(=O)c1cc(-c2ccco2)nc2c1c(C)nn2-c1ccccc1` the figure was -7.1%.
`CSCCOC(=O)c1[nH]c2c(c1C)C(=O)CC(c1ccco1)C2` (configuration not stated): the cytotoxicity was 59.3% (active).
The result for `CCc1nc(SCC(=O)c2ccc(C)c(C)c2)n[nH]1` reads -2.5%; that for `Cc1ccc(-c2cc(-c3ccc(C)o3)nc(N)c2C#N)cc1`, -2.5%; that for `O=C(Cn1cccc1)Nc1ccc(F)cc1F`, 1%.
Consider `Cc1onc(-c2ccccc2)c1C(=O)N1CCCN(C(=O)c2c(-c3ccccc3)noc2C)CC1`, for which the cytotoxicity is -5.2%.
With `CC1=C(C(=O)OCC2CCCO2)C(c2ccncc2)C2=C(CCCC2=O)N1` (configuration not stated) the figure was -3.4%; with `CCOC(=O)c1[nH]c(C)c(C(=O)Nc2ccc(C)c(F)c2)c1C`, 0.8%.
The result for `CCc1[nH]c(C)c(C(C)=O)c1C` reads 65.5% (active); that for `CCS(=O)(=O)CCSc1nc2ccccc2s1`, -6%.
On to `COc1ccc(OC)c(Nc2cc(-c3ccccc3)nc(N)n2)c1`, for which the cytotoxicity was 57.6% (active).
`CCN(CC)S(=O)(=O)c1cc(C(=O)Oc2ccccc2OC)ccc1OC`: the cytotoxicity was 2.8%.
The result for `CCC(=O)O[C@@H]1CC(=O)O[C@H](C)CC=CC=C[C@@H](O)[C@H](C)C[C@H](CC=O)[C@H](O[C@H]2O[C@H](C)[C@@H](O[C@H]3C[C@@](C)(O)[C@@H](OC(=O)CC)[C@H](C)O3)[C@H](N(C)C)[C@H]2O)[C@H]1OC` reads -0.4%; that for `Cc1cc(NC(=O)CSc2nnc3c(C)cc4c(C)ccc(C)c4n23)no1`, 70.6% (active).
`COc1ccc(C(N)=O)cc1NC(=O)CC(O)(C(F)(F)F)C(F)(F)F`: the cytotoxicity is -2%.
The result for `FC(F)Oc1cccc2cccnc12` reads 3.1%; that for `CCCCN(C)S(=O)(=O)c1ccc(C(=O)Nc2nnc(-c3cccs3)o2)cc1`, 32.1%.
With `COc1cccc(Oc2cn[nH]c2-c2ccc(OC)cc2O)c1` the figure was 80.7% (active); with `CN(Cc1ccco1)C(=O)Cn1c(=O)oc2cc(S(=O)(=O)NCc3ccccc3)ccc21`, 13.3%; with `c1ccc2c(c1)[nH]c1c(N3CCOCC3)ncnc12`, -3.2%.
Turning to `CCOc1ccc(-c2[nH]ncc2-c2ccc(OC)c(OC)c2)c(O)c1`, the cytotoxicity was 51.8% (active).
As to `O=C1SC(SCc2ccccc2)=N/C1=C\c1ccco1`, the cytotoxicity is 42.6%.
With `CC(=NCc1ccccc1)C1=C(O)COC1=O` the figure was -6%; with `COc1cc(C2C3C(=O)N(c4ccc(F)cc4)C(=O)C3ON2c2ccccc2)ccc1O` (configuration not stated), -1.5%; with `Cc1cc(N2C(=O)C(=O)/C(=C(/O)c3ccc(F)cc3)C2c2cccc(Br)c2)no1` (configuration not stated), 72.5% (active).
For `N#CC1=C(SCC(=O)NC23CC4CC(CC(C4)C2)C3)NC(=O)C(C#N)C12CCCCC2` (configuration not stated), the cytotoxicity was 45.6%.
The result for `CO[C@H]1C[C@@H]2CC[C@@H](C)[C@@](O)(O2)C(=O)C(=O)N2CCCC[C@H]2C(=O)O[C@H]([C@H](C)C[C@@H]2CC[C@@H](O)[C@H](OC)C2)CC(=O)[C@H](C)C=C(C)[C@@H](O)[C@@H](OC)C(=O)[C@H](C)C[C@H](C)C=CC=CC=C1C` reads 91% (active); that for `O=C(NC1CC2CCCC(C1)N2C1CC1)NC12CC3CC(CC(C3)C1)C2` (configuration not stated), 5.1%; that for `CCSC(SCC)[C@H](O)[C@@H](O)[C@H](O)[C@H](O)CO`, -20.9%.
On to `CC(C)Oc1ccccc1C1CC(=O)Nc2cc3c(cc21)OCO3` (configuration not stated), for which the cytotoxicity was 42.7%.
`CCOC(=O)CSc1nc2cc(OCC)ccc2cc1C#N`: the cytotoxicity was 56.4% (active).
`CCN1CCCC1CNCc1ccc(Cl)cc1Cl` (configuration not stated): the cytotoxicity was 12.8%.
Regarding `C=CCn1c(SCCN2CCOCC2)nc2c1c(=O)[nH]c(=O)n2C`, the cytotoxicity was -10.8%.
The result for `COC(=O)Nc1nc2ccc(C(=O)c3ccccc3)cc2[nH]1` reads 67.2% (active).
The result for `Cc1nnc(SCc2cc(=O)[nH]c(Nc3nc(C)c4ccccc4n3)n2)s1` reads 3.9%.
The result for `COc1cc(/C=C/C2=NC(=O)C(C)(C)O2)ccc1O` reads 32.6%; that for `CCOc1ccccc1C1CC(=O)Nc2cc3c(cc21)OCO3` (configuration not stated), 55.9% (active); that for `CCOc1ccccc1N1CC(O)=C(c2nc3ccccc3s2)C1=N`, 64.8% (active).
For the compound `CCOC(=O)c1[nH]c2ccc(OCC)cc2c1NC(=O)CN1CCN(c2ccccn2)CC1`, the cytotoxicity was 0.9%.
The result for `Cc1noc(C)c1S(=O)(=O)N(CC(=O)Nc1ccc2c(c1)OCO2)c1ccc(C(C)C)cc1` reads -3.1%; that for `Cc1nc(SCC#N)c2c3c(sc2n1)CCC3`, -15.5%.
With `Cc1ccc(C(=O)C(C)OC(=O)C2CC(=O)N(C3CCCCC3)C2)cc1` (configuration not stated) the figure was -11.4%; with `COCCNC(=O)c1ccc(NS(C)(=O)=O)cc1`, -8%; with `Cc1ccc(S(=O)(=O)C(C#N)c2nc3ccccc3nc2N2CCCCC2)cc1` (configuration not stated), 0.6%.
The result for `CCOC(=O)c1[nH]c2c(c1C)C(=O)CC(c1ccco1)C2` (configuration not stated) reads 59.2% (active); that for `Nc1nonc1C(=O)NCCNCc1cc(Br)ccc1OCc1ccccc1F`, 17.1%.
As for `CCCOc1c(OC)cccc1C1CC(=O)Nc2cc3c(cc21)OCCO3` (configuration not stated), the cytotoxicity was 68.7% (active).
The result for `Nc1nc(SCC(=O)N2CCCc3ccccc32)[nH]c(=O)c1-c1ccccc1` reads 2.5%.
On to `Cc1ccc(C(=O)CSC2=C(C#N)C(c3ccco3)C3=C(CCCC3=O)N2)cc1` (configuration not stated), for which the cytotoxicity was 77.3% (active).
The result for `CCN1CCN(C2CCN(C(C)=O)CC2)CC1` reads 5.4%.
The result for `CC(=O)C1=C(C)OC(N)=C(C#N)C1c1ccco1` (configuration not stated) reads -7.5%; that for `O=C(OCc1ccccc1Cl)c1ccc(-n2cnnc2)cc1`, -8%; that for `CC1Cc2ccccc2N1S(=O)(=O)c1ccc2c(c1)n(C)c(=O)c(=O)n2C` (configuration not stated), 2.9%.
With `CC(C)(C)N1C(=O)Cc2c1nc(N)c1c(N)nc(N3CCCCC3CO)c(C#N)c21` (configuration not stated) the figure was 59.9% (active); with `COc1ccc(S(=O)(=O)N(C)CC(=O)NC2CCCC2)cc1Cl`, -18%.
With `CCC(c1nnnn1Cc1ccccc1)N1CCN(C(=O)c2ccco2)CC1` (configuration not stated), the cytotoxicity was -1.7%.
As to `COCCCNc1oc(COc2ccc(Cl)cc2Cl)nc1C#N`, the cytotoxicity was 18.7%.
With `CC(C)(C)NC(=O)Nc1ccccc1C(N)=O` the figure was -1.1%.
In the case of `CN1CCN(C2=C(Cl)C(=O)N(C3CCCCC3)C2=O)CC1`, the cytotoxicity was 3%.
Regarding `CCOC(=O)c1c(NC(=O)CSc2nnc(CNc3ccc(F)cc3)o2)sc(C)c1C`, the cytotoxicity is -12.6%.
The result for `CN1C(=O)/C(=C2/C=CC=CN2C)OC1=S` reads -24.5%.
With `CCC(c1nnnn1C(C)(C)C)N1CCN(c2cc(Cl)ccc2C)CC1` (configuration not stated) the figure was -6.4%.
As for `O=C(COc1nncc2ccccc12)NCCC1=CCCCC1`, the cytotoxicity was -7.1%.
With `O=C(O)CCC(=O)Nc1nnc(C(F)(F)F)s1` the figure was -6.4%.
Regarding `O=C(c1ccccc1)c1ccc(OCC(O)CN2CCOCC2)cc1` (configuration not stated), the cytotoxicity is 10.8%.
The result for `O=C(NCC1CCCO1)C1CCN(C(=O)c2ccc(Cl)cc2)CC1` (configuration not stated) reads -4.1%; that for `Cc1ccc(-c2nnn(CC(=O)Nc3ccc(S(=O)(=O)N4CCC(C)CC4)cc3)n2)cc1`, -2.5%.
The result for `CCCCOc1ccc(/C(O)=C2/C(=O)C(=O)N(CCCOC)C2c2ccncc2)cc1C` (configuration not stated) reads -8.2%; that for `COc1cccc(C2=CC(c3ccccc3)n3nnnc3N2)c1` (configuration not stated), 43.2%.
On to `Cc1occc1-c1nnc(SCc2nc3ccccc3c(=O)n2CC#N)n1C`, for which the cytotoxicity was -5.4%.
With `Cc1ccc2[nH]c3c(c2c1)CN(C(=O)CN1CCN(c2ccccc2)CC1)CC3` the figure was 24.5%; with `COc1ccc(CC(=O)N2CCN(C(=O)Cc3ccc(OC)cc3)CC2)cc1`, -6.3%.
The result for `Cc1cc(CN2C(=O)c3ccccc3C2=O)no1` reads -13.3%.
Take `COCCOC(=O)C1=C(C)NC(SCC(=O)NC(C)(C)C)=C(C#N)C1c1ccco1` (configuration not stated): the cytotoxicity was 2.3%.
For `Cc1cccc(N(C)S(=O)(=O)c2cccc3nsnc23)c1`, the cytotoxicity was 14.4%.
The result for `Nc1c(NC2CCCCC2)c2ccccc2oc1=O` reads -25.2%; that for `Cc1ccc(NC(=O)c2ccco2)c(NC(=O)c2cccs2)c1`, -4.8%.
For `COc1cccc(-c2cnc(NCc3cc(Cl)ccc3O)n2C)c1`, the cytotoxicity was -7.2%.
With `CCN(Cc1cc2ccccc2[nH]c1=O)C(=O)C1CCCCC1` the figure was -7.8%; with `Cc1cc(C)c2c(=O)n(CC(=O)NCCCN3CCN(c4ccccc4F)CC3)sc2n1`, 82.2% (active).
With `COc1cc2nc(-c3cccs3)oc(=O)c2cc1OC` the figure was 9.6%; with `COc1cccc(N2CCN(CC(=O)c3c[nH]c4ccc(OC)cc34)CC2C)c1` (configuration not stated), 17.4%.
The result for `COC(=O)C1CCN(C(=O)COC(=O)Cc2c[nH]c3ccccc23)CC1` reads 2.5%.
As for `CNC(=O)c1ccc(N(Cc2ccccc2C)S(C)(=O)=O)cc1`, the cytotoxicity is 2.8%.
For the compound `c1ccc(-c2ccc(-n3ccnc3)cc2)cc1`, the cytotoxicity is 2.4%.
With `CCOC(=O)C1=C(C)NC(SCc2cc(=O)[nH][nH]2)=C(C#N)C1c1cccs1` (configuration not stated) the figure was 41.8%; with `Cc1nc(SCc2cccc(F)c2)[nH]c(=O)c1C#N`, -15.2%; with `O=C(Nc1ccc(N2CCOCC2)cc1)c1ccc2nc(-c3ccco3)c(-c3ccco3)nc2c1`, -26.4%.
For the compound `O=C(Oc1ccc2c(c1)OCO2)c1ccncc1`, the cytotoxicity is 12.7%.
The result for `Cn1nnnc1SCc1nc2ccccc2[nH]1` reads 3.7%.
Turning to `CCc1ccc2oc(-c3cc(N)ccc3O)nc2c1`, the cytotoxicity was 7.1%.
As to `CC(=O)c1cccc(NC(=O)NC(C)c2ccncc2)c1` (configuration not stated), the cytotoxicity is -4.4%.
